Calpain2 inh: calpain II (pig) inhibition; purified calpain II, fluorogenic peptide substrate, 30 min; inhibition, % at 16 µM; 220,000 tested, 0.37% active; AID 1236;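 active = inhibition above about 50%, limit read from the data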
L major viab: reduces viability of Leishmania major promastigotes. 200,000 tested, 9% active. inhibition, % at 10 µM. resazurin fluorescence viability. AID 1063; in the data active = inhibition above about 50%;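 note: promastigotes grown with compound for 44 hours at 28 °C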
ROMK primary: modulators of human ROMK potassium channel; P48048; Tet-inducible ROMK, thallium flux fluorescence; actives lie on both sides; B-score at 10 µM; 130,000 tested, 2% active;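 active = signal ratio slope over the read window, or its plate-corrected B-score, at least 3 SD from the plate mean, either direction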;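 note: B-score of the F/F0 ratio slope over 7 to 12 s after thallium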
Target sequence (P48048 whole entry, looked up): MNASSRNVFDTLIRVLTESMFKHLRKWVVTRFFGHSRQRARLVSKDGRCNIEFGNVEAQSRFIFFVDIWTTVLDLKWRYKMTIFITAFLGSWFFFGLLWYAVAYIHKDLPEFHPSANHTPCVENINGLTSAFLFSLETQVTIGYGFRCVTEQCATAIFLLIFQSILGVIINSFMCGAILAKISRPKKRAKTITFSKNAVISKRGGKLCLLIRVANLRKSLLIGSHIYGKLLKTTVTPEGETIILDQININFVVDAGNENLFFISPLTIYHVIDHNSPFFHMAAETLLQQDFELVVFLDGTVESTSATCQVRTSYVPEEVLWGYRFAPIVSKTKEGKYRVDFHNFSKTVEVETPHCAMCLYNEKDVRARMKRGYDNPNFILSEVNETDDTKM
WT yeast gro inh: growth inhibition of WT yeast, mitochondrial fusion screen; mitochondrial fusion phenotypic screen, WT strain; 190,000 tested, 2.1% active; inhibition, % at 10 µM; AID 1362; in the data active = inhibition above about 58%; tested in S. cerevisiae
Cl transport mod: modulators of human KCC2 chloride dependent transport; Q9H2X9; KCC2 cells, thallium flux FluoZin-2 fluorescence; B-score of Tl+ flux slope (higher = more flux/activation; lower = inhibition) at 10 µM; 190,000 tested, 2.2% active; AID 1456;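 active = thallium flux slope and its plate-corrected score both differing from the plate sample mean at a set confidence after two filtering rounds, in either direction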;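 note: slope of fluorescence scaled to starting intensity during 10 to 20 s after thallium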
The depositor's hits bear a star; x = no result given; ! = a repeat was not active. Rows were chosen to be rich in hits. Some 12% of all compounds tested hit in one or more screens of this group.

SMILES	Calpain2 inh	L major viab	ROMK primary	WT yeast gro inh	Cl transport mod
CC(C)[C@H](NC(=O)c1ccccc1)C(=O)OCC(=O)N1CC(=O)Nc2ccccc21	-1	-4	0.12	-19	0.25
O=C(O)CN1C(=O)Nc2ccc(Br)cc2C1c1ccccc1 (configuration not stated)	-19	-8	x	-7	-0.25
COC(=O)NNC(=O)c1ccc(Cl)cc1Cl	-4	-6	-0.19	-27	0.21
Cc1cc(N2CCCC2)nc(-c2ccccc2O)n1	-273	-4	x	7	0.34
CN(C)S(=O)(=O)c1ccc(C(=O)Nc2ccccc2[N+](=O)[O-])cc1	-1	66*	0.0017	-10	0.018
CCCCCCOc1ccc(N2C(=O)CC(N(CCc3ccc(S(N)(=O)=O)cc3)C(C)=O)C2=O)cc1 (configuration not stated)	17	-4	-1.2	2	-0.27
Cc1ccc(CSc2nc3c(c(N(C)C)n2)CCCC3)cc1	41	8	x	78*	x
S=c1[nH]nc(-c2cc(-c3ccsc3)n[nH]2)n1-c1cccc2ccccc12	-27	75*	0.14	4	0.044
COc1cccc(NC(=S)N2CCN(C/C=C/c3ccccc3)CC2)c1	2	95*	-2.1	16	-2.5
Cc1ccc(N2C(=O)C3C4C=CC(CNC(=S)Nc5cccc(Cl)c5)(O4)C3C2=O)cc1 (configuration not stated)	13	79*	-0.26	6	-0.75
Cc1ccsc1C(=O)N(c1nc2ccccc2s1)c1c(C)cccc1C	22	100*	x	x	0.058
COc1ccc(-c2cc(-c3ccccc3O)[nH]n2)cc1OC	-67	40	x	36	0.21
O=[N+]([O-])c1nn(-c2cccc(Cl)c2)n(O)c1=NCc1cccnc1	22	21	x	24	0.98
Cn1c(=O)c(C(=O)Nc2ccccc2S(N)(=O)=O)c(O)c2ccccc21	8	x	0.55	x	-0.61
Cc1nc2c(-c3ccc(F)cc3)c(C)nn2c(C)c1CCC(=O)NC(C)CCc1ccco1 (configuration not stated)	0	100*	x	10	-2.7
CCOc1ccccc1CNC(=O)c1cc2oc3ccccc3c2n1CC	44	97*	-0.15	24	x
COc1ccc(CNC(=O)c2ccc3c(c2)N(C)C(=O)CS3=O)cc1 (configuration not stated)	-8	-8	x	6	x
CCOc1ccc(NC2=C(OC)C(=O)c3ccccc3C2=O)cc1	23	26	0.29	35	0.28
Cc1ccccc1OCC(O)Cn1c(=N)n(CCN2CCOCC2)c2ccccc21 (configuration not stated)	1	51*!	-1.9	-10	0.034
CCOC(=O)c1c(C)nc2sc3c(=O)n(-c4ccc(C)cc4)cnc3c2c1-c1ccc(OC)cc1	-56	0	x	7	x
Cc1ccccc1S(=O)(=O)N(CC(O)CN1C(=O)NC(C)(C)C1=O)c1ccccc1 (configuration not stated)	10	x	-0.43	x	0.64
Brc1cccc(OCCOCCn2ccnc2)c1	-15	99*	1.8	4	-2.3
COc1ccc(NC(=S)NCCc2ccc(F)cc2)c(OC)c1	26	9	0.005	48	-0.26
O=C(Nc1ccccc1)NC1(C(=O)NCc2ccc3c(c2)OCO3)CCCCC1	18	58*	0.023	4	-0.051
S=c1[nH]nc(Cc2ccc(Br)cc2)n1/N=C/c1ccc(Cl)cc1	5	-5	0.91	93*	1.5
SMILES	Calpain2 inh	L major viab	ROMK primary	WT yeast gro inh	Cl transport mod
CCCS(=O)(=O)N1CCN(Cc2ccc3c(c2)c2ccccc2n3CC)CC1	-9	71*	x	26	-0.21
O=C(NCC(c1cccnc1)N1CCN(c2ccccc2)CC1)c1ccc2c(c1)OCO2 (configuration not stated)	-6	88*	0.95	7	-0.25
CCOC(=O)c1c(C)nn(-c2ccc(NC(=O)CSCC(=O)O)cc2)c1C	-16	x	x	x	-0.069
O=C(Nc1cc(F)cc(F)c1)c1ccc(NCCc2ccccc2)c([N+](=O)[O-])c1	3	-7	-0.52	-5	-0.46
CC1(C(=O)N(Cc2ccccc2)Cc2ccccc2)CC1(Br)Br (configuration not stated)	35	6	0.53	83*	-1.2
CN(CC(=O)NCc1ccc2c(c1)OCO2)S(=O)(=O)c1ccc(Br)s1	11	-3	-0.73	-2	0.33
O=C(Nc1nc(-c2ccccn2)cs1)C1COc2ccccc2O1 (configuration not stated)	20	77*	x	64	-0.86
COc1ccc(/C=C(\NC(=O)c2ccccc2Cl)C(=O)NCCCC(=O)O)cc1	52*	-6	0.73	-24	0.56
COc1ccccc1C(CNC(=O)c1ccc(S(=O)(=O)NCc2ccco2)cc1)N(C)C (configuration not stated)	-8	51*	0.18	-10	-0.24
CC(=O)N(C(C)=O)c1nc(-c2ccccc2)cn1/N=C/c1cccc([N+](=O)[O-])c1	-30	x	-0.13	x	0.003

Screens from PubChem BioAssay.
